# Measured values taken from the supplement of paper PMC7801607.
# Experiments:
# [1] = test system: CHO; assay: % viability of CHO cells (MTT); higher = less toxic; conditions: 48 h
# Procedure, shortened: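 CHO cells seeded at 10^6 cells/well were exposed to compound at 2 or 20 µM for 48 h. Survival, as percent of untreated cells, was measured with the colorimetric tetrazolium (MTT) assay.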
# [2] = test system: HepG2-A16-CD81; assay: % inhibition of HepG2 viability (CellTiter-Glo); higher = more toxic; conditions: 5 µM
# [3] = test system: Plasmodium falciparum NF54 stage IV/V gametocytes; assay: % inhibition of gametocyte viability (PrestoBlue); higher = more inhibition; conditions: 48 h
# Procedure, shortened: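 Compound was tested at 1 or 5 µM against Stage IV/V NF54 gametocytes plated at 100 µL/well (2% gametocytaemia, 5% haematocrit). After 48 h of stationary, hypoxic incubation at 37 °C, 10 µL PrestoBlue was added for 2 h before reading 612 nm fluorescence from 70 µL of transferred supernatant. Gametocyte viability inhibition, as a percentage, was scaled against vehicle and kill controls from a single run.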
# [4] = test system: Plasmodium falciparum NF54 asexual blood stage; assay: % inhibition of asexual blood stage proliferation (pLDH); higher = more inhibition; conditions: 72 h
# Procedure, shortened: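 In 96-well plates, compound at 2 or 20 µM was added to Plasmodium falciparum NF54 ring-stage cultures (1% haematocrit, 2% parasitaemia). Plates were incubated for 72 h at 37 °C in 4% CO2, 3% O2 and 93% N2, and survival was then read at 620 nm using the parasite lactate dehydrogenase assay. Inhibition of asexual proliferation, expressed as a percentage, was normalised to controls.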
# [5] = test system: Plasmodium falciparum NF54 stage IV/V gametocytes; assay: % inhibition of gametocyte viability (ATP bioluminescence); higher = more inhibition; conditions: 24 h
# Procedure, shortened: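 Density gradients were used to enrich stage IV/V NF54 gametocytes, which were then seeded into 96-well plates at 30,000 per well with compound at 1 or 5 µM. The plates were incubated at 37 °C for 24 h, and ATP was measured with the Promega BacTiter Glo bioluminescence system. Percent inhibition of gametocyte viability was normalised to the plate controls from a single run.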
# [6] = test system: Plasmodium falciparum NF54 stage IV/V gametocytes; assay: % inhibition of gametocyte viability (luciferase reporter); higher = more inhibition; conditions: 48 h
# Procedure, shortened: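 Percent inhibition came from luminescence and was normalised to controls in a single run. Gametocytes (stage IV/V, NF54-Pfs16-GFP-Luc line, 2% gametocytaemia, 2% haematocrit) were treated with compound at 1 or 5 µM and incubated for 48 h at 37 °C without agitation under hypoxia. Readings used 30 µL lysate with 30 µL Promega luciferin substrate on a GloMax-Multi+ reader, integrating for 10 s.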
# [7] = test system: Plasmodium berghei ANKA liver stage in HepG2-A16-CD81; assay: % inhibition of liver stage parasite viability (luciferase); higher = more inhibition; conditions: 5 µM; 48 h
# Procedure: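 Single-concentration screen of the MMV Pandemic Response Box. P. falciparum NF54 asexual blood stages: pLDH assay, 72 h at 37 °C, 2 and 20 µM, n=2. Stage IV/V gametocytes (NF54): luciferase reporter (NF54-Pfs16-GFP-Luc, 48 h), ATP bioluminescence (24 h) and PrestoBlue (48 h) at 1 and 5 µM, n=1. P. berghei liver stage (luciferase in HepG2-A16-CD81, 48 h post infection) at 5 µM, n=4. All normalised to DMSO and kill controls as % inhibition.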
# 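Wherever % inhibition of HepG2 viability (CellTiter-Glo) is given: HepG2-A16-CD81 hepatoma cells plated as in the liver-stage assay but without sporozoites, with DMSO wells as negative and 25 µM puromycin as positive control.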
Structure (SMILES),% viability of CHO cells ([1]; 2 µM),% viability of CHO cells ([1]; 20 µM),% inhibition of HepG2 viability [2],% inhibition of gametocyte viability ([3]; 1 µM),% inhibition of gametocyte viability ([3]; 5 µM),% inhibition of asexual blood stage proliferation ([4]; 2 µM),% inhibition of asexual blood stage proliferation ([4]; 20 µM),% inhibition of gametocyte viability ([5]; 1 µM),% inhibition of gametocyte viability ([5]; 5 µM),% inhibition of gametocyte viability ([6]; 1 µM),% inhibition of gametocyte viability ([6]; 5 µM),% inhibition of liver stage parasite viability [7]
N[C@H]1CCC[C@H]1C(=O)O,109%,145%,-8.85%,35.6%,26.5%,31.3%,18.9%,< 0%,< 0%,< 0%,< 0%,15.8%
Cn1cncc1[C@@](N)(c1ccc(Cl)cc1)c1ccc2c(c1)c(-c1cccc(Cl)c1)cc(=O)n2C,94.8%,47.9%,31.9%,21.7%,31.8%,51.2%,75.9%,15.7%,16.3%,0.69%,< 0%,60.7%
Cc1[nH]c2ccccc2c1CC(=O)N[C@@H](Cc1ccccc1)C(=O)N(C)c1ccccc1,80.4%,56%,4.27%,25.2%,23.6%,-9.75%,76.5%,6.25%,< 0%,1.82%,1.07%,8.84%
COc1cc(NS(=O)(=O)c2ccc(C)cc2)c2ncccc2c1,118%,94.1%,-7.96%,< 0%,0.605%,45.4%,75.7%,1.27%,62.2%,3.47%,1.7%,48.9%
C[C@@H](O)[C@H](N)C(=O)NS(=O)(=O)c1cccc(-c2ccc3[nH]ncc3c2)c1,85.2%,96%,-0.0475%,35.8%,19.7%,-13.1%,32%,< 0%,< 0%,< 0%,6.84%,31.2%
C[C@H]1[C@@H](c2cccc(C(F)(F)F)c2)OC(=O)N1C(=O)NCc1cncc2ccccc12,93.8%,118%,12.1%,< 0%,27.7%,-2.37%,30.8%,< 0%,< 0%,< 0%,< 0%,63.9%
CCNC(=O)Nc1cn2c(-c3ncc(CC)cn3)cc(-c3cccnc3)cc2n1,91.8%,58.4%,0.015%,19.9%,36.7%,46%,88.1%,7.29%,24.5%,1.08%,6.06%,4.97%
C[C@H](Cn1cnc2c(N)ncnc21)OCP(=O)(O)O,89.8%,99.9%,-1.34%,10.5%,17.7%,-36.5%,46.2%,5.56%,< 0%,9.2%,< 0%,9.32%
CSC[C@H]1CN(Cc2c[nH]c3c(N)ncnc23)C[C@@H]1O,68.9%,46.2%,8.54%,< 0%,< 0%,14.2%,8.91%,< 0%,< 0%,< 0%,6.79%,40.2%
O=C(c1nc2c(C(F)(F)F)cc(C3CC3)cn2c1Cl)N1CCN([C@H]2CC[C@H](O)CC2)C(=O)C1,100%,116%,0.895%,28.7%,6.18%,14.7%,46.1%,10.1%,1.45%,3.76%,< 0%,16.9%
CCCCSc1nc(N)c2[nH]c(=O)c(=O)n(Cc3ccccc3)c2n1,114%,55.2%,4.02%,1.71%,21.9%,14.9%,14.6%,< 0%,< 0%,< 0%,< 0%,-9.6%
COc1ccc(C)cc1NC(=O)c1ccc(S(=O)(=O)N2CCCCC2)cc1,128%,156%,6.14%,0.335%,3.85%,1.42%,32.8%,< 0%,< 0%,< 0%,< 0%,30%
CC(C)(C)c1ccc(Oc2ccc(N)cc2)cc1,130%,58.8%,-4.14%,< 0%,67%,-4.84%,55.8%,< 0%,< 0%,66.9%,89.3%,54.4%
NC[C@H]1OB(O)c2c(OCCCO)cccc21,123%,109%,-3.46%,10.1%,< 0%,6.89%,18.5%,< 0%,< 0%,< 0%,2.44%,-16.7%
FC(F)(F)Oc1ccc(Nc2ccc3cccc(Cl)c3n2)cc1,101%,86.1%,0.506%,16.2%,< 0%,31%,98%,4.02%,< 0%,< 0%,< 0%,18%
C[C@H](NC(=O)C(=O)Nc1ccccc1C(C)(C)C)C(=O)N[C@@H](CC(=O)O)C(=O)COc1c(F)c(F)cc(F)c1F,113%,63.6%,0.382%,< 0%,< 0%,31.7%,46.9%,< 0%,< 0%,1.5%,2.48%,5.8%
CN(C)CC(=O)Nc1ccc2[nH]c(=O)c3ccccc3c2c1,97.8%,109%,-2.53%,< 0%,< 0%,24.3%,32.5%,11.1%,2.31%,< 0%,4.93%,9.83%
COc1cc(C(C(=O)NC2CCCCC2)N(C(=O)Cc2c[nH]c3ccccc23)c2ccc(C(C)C)cc2)cc(OC)c1OC (centres undefined),90.8%,90.4%,1.92%,18.7%,22.7%,22.1%,71.8%,< 0%,7.49%,1.84%,18.1%,18.7%
CC[N+]1(C/C2=C/CCCCCC2)CCC(NC(=O)C2c3cc(Cl)ccc3Oc3ccc(Cl)cc32)CC1 (centres undefined),100%,75.9%,7.74%,< 0%,41.9%,21.8%,101%,< 0%,44%,7.3%,34%,6.03%

Structure (SMILES),% viability of CHO cells ([1]; 2 µM),% viability of CHO cells ([1]; 20 µM),% inhibition of HepG2 viability [2],% inhibition of gametocyte viability ([3]; 1 µM),% inhibition of gametocyte viability ([3]; 5 µM),% inhibition of asexual blood stage proliferation ([4]; 2 µM),% inhibition of asexual blood stage proliferation ([4]; 20 µM),% inhibition of gametocyte viability ([5]; 1 µM),% inhibition of gametocyte viability ([5]; 5 µM),% inhibition of gametocyte viability ([6]; 1 µM),% inhibition of gametocyte viability ([6]; 5 µM),% inhibition of liver stage parasite viability [7]
O=C(Nc1nnc(-c2ccc(Cl)cc2)o1)c1ccc(F)cc1,94.3%,106%,-1.68%,< 0%,0.779%,23.1%,-13.5%,< 0%,< 0%,< 0%,1.27%,63.4%
Nc1nnc(-c2ccc(Cl)cc2)s1,84.5%,88.7%,-0.915%,5.08%,< 0%,13.1%,23.9%,< 0%,< 0%,< 0%,< 0%,26.2%
N#CCN1C(=O)COc2cc(F)c(N3C(=O)c4ccccc4C3=O)cc21,91.1%,99.3%,-3.69%,3.4%,2.45%,8.98%,14.8%,< 0%,< 0%,< 0%,14.5%,14.6%
COc1ccc(CNC(=O)C2CCN([C@H](C)c3cccc4ccccc34)CC2)cc1,128%,70.1%,0.399%,< 0%,11%,79.1%,64.2%,8.45%,8.31%,12.8%,< 0%,19.6%
CN(C(=O)C1(c2ccc(Cl)cc2)CCC1)c1ccccc1,105%,102%,-4.47%,17.1%,17.3%,10.7%,59%,< 0%,< 0%,< 0%,1.35%,3.18%
O=c1oc2ccc(Br)cc2cc1CSc1ncc[nH]1,112%,73.8%,3.9%,11.2%,7.96%,-5.59%,79%,6.38%,5.34%,4.59%,< 0%,-13.1%
Nc1ccc2oc(=O)ccc2c1I,72.9%,60%,-2.48%,< 0%,< 0%,29.8%,37.3%,< 0%,< 0%,3.24%,2.65%,6.97%
O=C(O)c1ccc(-c2ccc(O[C@H]3O[C@H](CO)[C@@H](O)[C@H](O)[C@@H]3O)cc2)cc1,94%,102%,-2.59%,< 0%,3.77%,0.633%,16.6%,< 0%,< 0%,< 0%,12.4%,29.4%
Clc1ccc(Cn2c(CN3CCCC3)nc3ccccc32)cc1,97.8%,91.5%,2.06%,23.6%,61%,11.9%,69%,10.2%,57.1%,1.55%,< 0%,22.9%
CC(Cc1ccccc1)C(=O)Nc1ccc(Cl)cc1C(=O)O (centres undefined),102%,99.8%,5.78%,< 0%,< 0%,35.5%,76.5%,< 0%,< 0%,13.7%,11.5%,8.73%
CC1(C)C[C@H]1C(=O)N/C(=C\CCCCSC[C@@H](N)C(=O)O)C(=O)O,229%,49.5%,-5.39%,25.1%,25.8%,20.8%,20.1%,< 0%,< 0%,< 0%,< 0%,12.4%
O=C(NCc1ccc(F)cc1)c1c(O)c2ncccc2[nH]c1=O,121%,91.5%,5.33%,< 0%,20.1%,54.8%,31.4%,3.16%,< 0%,5.58%,< 0%,14%
CCCC(=O)OCCc1ccccc1,114%,99.3%,0.113%,10.7%,4.24%,8.06%,16.5%,< 0%,< 0%,< 0%,0.854%,-8.54%
COc1ccc(-n2cnc3cc(NCc4ccco4)ccc32)cc1,93.6%,94.6%,1.83%,< 0%,< 0%,29.7%,44.9%,2.7%,< 0%,< 0%,< 0%,-16.1%
CN1c2ccc(Cl)cc2N(c2ccccc2)C(=O)c2cn(Cc3ccc(CN4CCOCC4)cc3)nc21,90.9%,69.1%,-4.81%,18.2%,30.1%,0.489%,23.7%,0.0957%,< 0%,15.5%,0.583%,38.6%
CC(C)CCN1C(=O)C(C2=NS(=O)(=O)c3cc(NS(C)(=O)=O)ccc3N2)=C(O)[C@@H]2[C@H]3CC[C@H](C3)[C@@H]21,99.3%,109%,6.58%,9.05%,13.6%,37.2%,56.6%,< 0%,< 0%,1.44%,8.86%,47.3%
CN(C)CCCOc1ccc(-c2ccc3ncc4c(c3c2)n(C2CCOCC2)c(=O)n4C)cn1,99.8%,75.9%,4%,61.8%,91.9%,68.1%,57.1%,18.7%,33.7%,78.1%,92%,64.6%
CCOCc1nc2c(N)nc3ccccc3c2n1CC(C)(C)O,84%,69.2%,8.2%,8.02%,14.8%,58%,77%,< 0%,< 0%,2.74%,5.55%,18.3%
